# According to PubChem BioAssay (EPA / NIEHS):
# Inconclusive results are not listed. Active and inactive are the calls of the source. The calls were made as follows: active = hit-call score of the fitted dose curve at least 0.9, where 1 is the maximum; inconclusive = response in the unintended direction; inactive = score below 0.9.
# How the values were obtained:
# [1] = molecular target: Muscarinic acetylcholine receptor M2 (Homo sapiens) (UniProt P08172); assay: NVS_GPCR_hM2: NovaScreen (NVS) G Protein-Coupled Receptor Assay for human Muscarinic, M2 Receptor (AID 2283273)
# Outline: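 Radioligand displacement on human M2 receptor membranes from CHO cells, 1 h incubation, filtration with scintillation counting. Primary screen in duplicate at 25 uM; actives retested in concentration series; loss of signal fitted versus DMSO.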
# [2] = molecular target: human Muscarinic, M4 Receptor, CHRM4 (gene 1132) (UniProt P08173); assay: NVS_GPCR_hM4: NovaScreen (NVS) G Protein-Coupled Receptor Assay for human Muscarinic, M4 Receptor (AID 2283274)
# Outline: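 Cell-free radioligand displacement using CHO-derived human M4 receptor protein, 1 h after dosing; bound radioactivity by filtration and scintillation counting. Primary screen single 25 uM duplicate, actives followed in concentration series.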
# [3] = molecular target: Muscarinic acetylcholine receptor M5 (Homo sapiens) (UniProt P08912); assay: NVS_GPCR_hM5: NovaScreen (NVS) G Protein-Coupled Receptor Assay for human Muscarinic, M5 Receptor (AID 2283275)
# Outline: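 Radioligand displacement on CHO-derived membrane preparations, 1 h, filter-based scintillation counting. Single-concentration duplicate screen at 25 uM; hits (e.g. 30% inhibition) retested in singleton concentration-response up to 50 uM. Loss of binding fitted versus DMSO.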
# [4] = molecular target: human Neurokinin, NK2 Receptor, TACR2 (gene 6865) (UniProt P21452); assay: NVS_GPCR_hNK2: NovaScreen (NVS) G Protein-Coupled Receptor Assay for human Neurokinin, NK2 Receptor (AID 2283278);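 also: actives reduce bound radioligand signal relative to DMSO baseline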
# Outline: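 Radioligand binding on membranes from CHO cells expressing receptor, filter-based scintillation read 4 h after dosing. Initial duplicate screen at 25 uM, actives in concentration series; loss of signal versus DMSO.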
# [5] = molecular target: human Opioid Receptor Delta 1 (Opiate D1), OPRD1 (gene 4985) (UniProt P41143); assay: NVS_GPCR_hOpiate_D1: NovaScreen (NVS) G Protein-Coupled Receptor Assay for human Opioid Receptor Delta 1 (Opiate D1) (AID 2283280)
# Outline: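 Radioligand displacement on membranes from CHO cells expressing the receptor, read by filter scintillation counting 1 h after dosing. Duplicate single-point screen at 25 uM, then concentration series for actives; loss of signal versus DMSO.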
# [6] = tested on: 5-hydroxytryptamine receptor 2C (pig); assay: NVS_GPCR_p5HT2C: NovaScreen (NVS) G Protein-Coupled Receptor Assay for pig Serotonin, 5-Hydroxytryptamine Receptor 2C (5HT2C) (AID 2283288)
# Outline: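 Pig choroid plexus membranes; radioligand competitive binding, filter-based scintillation counting, read 1 h after dosing. Primary screen in duplicate at 25 uM; actives then run as concentration series; loss of signal versus DMSO baseline.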
# [7] = molecular target: rat Adrenergic, Alpha 1, Non-selective Receptor (Adra1), Adra1a (gene 29412) (UniProt P43140); assay: NVS_GPCR_rAdra1_NonSelective: NovaScreen (NVS) G Protein-Coupled Receptor Assay for rat Adrenergic, Alpha 1, Non-selective Receptor (Adra1) (AID 2283289)
# Outline: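 Rat forebrain membranes; radioligand displacement read by filter-based scintillation counting 1 h after dosing. Primary screen in duplicate at 25 uM; hits (e.g. ≥30% inhibition) rerun as concentration–response to 50 uM max. Fitted versus DMSO.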
# [8] = molecular target: rat Serotonin, 5-Hydroxytryptamine Receptor 1 (5HT1), Non-Selective Binding, Htr1a (gene 24473) (UniProt P19327); assay: NVS_GPCR_r5HT1_NonSelective: NovaScreen (NVS) G Protein-Coupled Receptor Assay for rat Serotonin, 5-Hydroxytryptamine Receptor 1 (5HT1), Non-Selective Binding (AID 2283286)
# Outline: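 Rat cortical membranes, radioligand displacement, 1 h incubation, read by filter scintillation. Primary screen in duplicate at 25 uM. Hits (e.g. ≥30% inhibition) went to concentration-response up to 50 uM, fitted as loss of binding versus DMSO.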
# [9] = molecular target: human Neurotensin Receptor (NTS), NTSR1 (gene 4923) (UniProt P30989); assay: NVS_GPCR_hNTS: NovaScreen (NVS) G Protein-Coupled Receptor Assay for human Neurotensin Receptor (NTS) (AID 2283279)
# Outline: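 Radioligand displacement on human NTSR1 protein from CHO cells, cell-free, 1 h, filter-based scintillation counting. Primary screen at 25 uM in duplicate; hits rerun in concentration-response up to 50 uM.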
# [10] = molecular target: human Orphanin, Opioid Related Nociceptin Receptor 1 (ORL1), OPRL1 (gene 4987) (UniProt P41146); assay: NVS_GPCR_hORL1: NovaScreen (NVS) G Protein-Coupled Receptor Assay for human Orphanin, Opioid Related Nociceptin Receptor 1 (ORL1) (AID 2283283)
# Outline: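 Filter-based radioligand displacement with receptor extracted from HEK293 cells, read 1 hour after dosing by scintillation counting. Duplicate single-point screen at 25 uM; qualifying chemicals then run in concentration-response to 50 uM, analysed relative to DMSO.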
# [11] = molecular target: mouse Cholecystokinin, CCK1 Receptor (CCKA), Cckar (gene 12425) (UniProt O08786); assay: NVS_GPCR_mCCKAPeripheral: NovaScreen (NVS) G Protein-Coupled Receptor Assay for mouse Cholecystokinin, CCK1 Receptor (CCKA) (AID 2283285)
# Outline: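 Radioligand competitive displacement on mouse pancreatic membranes, 2 h incubation; filter-based scintillation counting, loss of signal versus DMSO. Single-concentration screen at 25 uM in duplicate, actives retested in concentration-response up to 50 uM.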
# [12] = tested on: rabbit Platelet Activating Factor Receptor (PAF), gene 100354046; assay: NVS_GPCR_rabPAF: NovaScreen (NVS) G Protein-Coupled Receptor Assay for rabbit Platelet Activating Factor Receptor (PAF) (AID 2283287)
# Outline: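 Rabbit platelet membrane preparation; radioligand displacement read by filter-based scintillation counting 1 h after dosing, loss of signal versus DMSO. Primary screen in duplicate at 25 uM, actives followed up in concentration series.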
# [13] = molecular target: human Purinergic Receptor P2Y, P2RY1 (gene 5028) (UniProt P47900); assay: NVS_GPCR_hPY2: NovaScreen (NVS) G Protein-Coupled Receptor Assay for human Purinergic Receptor P2Y (AID 2283281)
# Outline: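 Cell-free radioligand binding using U937-derived protein, 1 h after dosing, filter-based scintillation counting. Screened in duplicate at 25 uM; actives rerun as concentration-response up to 50 uM; loss of signal versus DMSO.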
# [14] = molecular target: human Thromboxane A2 Receptor (TXA2), TBXA2R (gene 6915) (UniProt P21731); assay: NVS_GPCR_hTXA2: NovaScreen (NVS) G Protein-Coupled Receptor Assay for human Thromboxane A2 Receptor (TXA2) (AID 2283282);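 also: actives reduce bound radioligand signal relative to DMSO baseline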
# Outline: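 Biochem binding, human platelets, cell-free; competitive radioligand displacement; 1 h; filter radiodetection. 25 uM duplicate primary, conc. series secondary; DMSO neg. ctrl.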
# [15] = molecular target: human Neuropeptide Receptor Y1 (NPY1), NPY1R (gene 4886) (UniProt P25929); assay: NVS_GPCR_hNPY1: NovaScreen (NVS) G Protein-Coupled Receptor Assay for human Neuropeptide Receptor Y1 (NPY1) (AID 2283276)
# Outline: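 Cell-free radioligand binding using receptor extracted from SK-N-MC cells, 1 h incubation, filter-based scintillation counting. Primary screen single concentration 25 uM in duplicate; actives followed in concentration series. Loss of bound signal scored versus DMSO.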
# [16] = molecular target: human Leukotriene B4 Receptor 1 (LTB4-BLT1), LTB4R (gene 1241) (UniProt Q15722); assay: NVS_GPCR_hLTB4_BLT1: NovaScreen (NVS) G Protein-Coupled Receptor Assay for human Leukotriene B4 Receptor 1 (LTB4-BLT1) (AID 2283271)
# Outline: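 Radioligand displacement binding on receptor extracted from human neutrophils, cell-free, 1 h after dosing; filter-based scintillation counting. Primary screen in duplicate at 25 uM, actives retested in concentration-response up to 50 uM; loss of signal versus DMSO.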
# [17] = molecular target: Muscarinic acetylcholine receptor M1 (Homo sapiens) (UniProt P11229); assay: NVS_GPCR_hM1: NovaScreen (NVS) G Protein-Coupled Receptor Assay for human Muscarinic, M1 Receptor (AID 2283270)
# Outline: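 Cell-free radioligand displacement using membrane protein extracted from CHO cells, read by filter-based scintillation counting 1 h after dosing. Loss of bound signal fitted versus DMSO; primary screen single concentration 25 uM in duplicate, actives followed by concentration series.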
# [18] = molecular target: Muscarinic acetylcholine receptor M3 (Homo sapiens) (UniProt P20309); assay: NVS_GPCR_hM3: NovaScreen (NVS) G Protein-Coupled Receptor Assay for human Muscarinic, M3 Receptor (AID 2283272)
# Outline: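 Radioligand displacement binding on human M3 receptor in CHO-derived membranes, 1 h incubation, filter-based scintillation counting. Primary screen in duplicate at 25 uM; actives followed up in concentration series; loss of signal versus DMSO.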
# [19] = molecular target: human Vasopressin 1A Receptor (V1A), AVPR1A (gene 552) (UniProt P37288); assay: NVS_GPCR_hV1A: NovaScreen (NVS) G Protein-Coupled Receptor Assay for human Vasopressin 1A Receptor (V1A) (AID 2283284)
# Outline: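 Cell-free radioligand displacement on human platelet preparations, 1.5 h incubation, filter-based scintillation counting. Chemicals first tested in duplicate at 25 uM; actives then run in concentration-response up to 50 uM, loss of signal fitted against DMSO.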
# [20] = molecular target: Neuropeptide Y receptor type 2 (Homo sapiens) (UniProt P49146); assay: NVS_GPCR_hNPY2: NovaScreen (NVS) G Protein-Coupled Receptor Assay for human Neuropeptide Receptor Y2 (NPY2) (AID 2283277)
# Outline: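 Radioligand binding on membranes extracted from SK-N-MC cells, cell-free, read 1 h after dosing by filter-based scintillation counting. Loss of signal vs DMSO. Primary screen in duplicate at 25 uM; actives followed up in concentration-response up to 50 uM.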
# Chain of Muscarinic acetylcholine receptor M5 (Homo sapiens) (P08912 whole entry, looked up): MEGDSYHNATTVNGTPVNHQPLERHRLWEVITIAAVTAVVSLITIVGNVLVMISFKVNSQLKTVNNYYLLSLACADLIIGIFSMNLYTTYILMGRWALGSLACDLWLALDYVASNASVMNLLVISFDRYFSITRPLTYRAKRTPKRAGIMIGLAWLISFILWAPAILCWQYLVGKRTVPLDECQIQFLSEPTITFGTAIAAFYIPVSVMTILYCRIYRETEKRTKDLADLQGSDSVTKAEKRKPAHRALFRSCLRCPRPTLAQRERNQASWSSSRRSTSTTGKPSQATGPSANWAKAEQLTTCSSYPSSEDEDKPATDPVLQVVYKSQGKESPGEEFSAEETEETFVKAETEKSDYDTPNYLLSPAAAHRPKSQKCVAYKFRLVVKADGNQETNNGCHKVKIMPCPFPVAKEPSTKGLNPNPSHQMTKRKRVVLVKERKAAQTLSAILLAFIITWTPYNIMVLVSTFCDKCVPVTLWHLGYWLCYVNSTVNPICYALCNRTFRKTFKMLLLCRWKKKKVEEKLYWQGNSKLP
# Chain of human Neurokinin, NK2 Receptor, TACR2 (gene 6865) (P21452 whole entry, looked up): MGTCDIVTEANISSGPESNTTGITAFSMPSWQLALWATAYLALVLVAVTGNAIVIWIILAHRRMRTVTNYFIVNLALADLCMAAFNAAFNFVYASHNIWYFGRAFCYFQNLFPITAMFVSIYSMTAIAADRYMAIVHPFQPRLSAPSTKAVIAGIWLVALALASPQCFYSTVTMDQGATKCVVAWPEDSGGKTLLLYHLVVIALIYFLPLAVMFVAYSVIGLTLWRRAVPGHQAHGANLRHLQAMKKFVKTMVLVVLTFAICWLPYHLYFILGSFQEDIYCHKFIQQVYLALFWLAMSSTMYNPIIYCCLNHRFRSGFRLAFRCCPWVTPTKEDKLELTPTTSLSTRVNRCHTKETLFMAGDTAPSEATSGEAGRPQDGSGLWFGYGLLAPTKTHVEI
# Chain of mouse Cholecystokinin, CCK1 Receptor (CCKA), Cckar (gene 12425) (O08786 whole entry, looked up): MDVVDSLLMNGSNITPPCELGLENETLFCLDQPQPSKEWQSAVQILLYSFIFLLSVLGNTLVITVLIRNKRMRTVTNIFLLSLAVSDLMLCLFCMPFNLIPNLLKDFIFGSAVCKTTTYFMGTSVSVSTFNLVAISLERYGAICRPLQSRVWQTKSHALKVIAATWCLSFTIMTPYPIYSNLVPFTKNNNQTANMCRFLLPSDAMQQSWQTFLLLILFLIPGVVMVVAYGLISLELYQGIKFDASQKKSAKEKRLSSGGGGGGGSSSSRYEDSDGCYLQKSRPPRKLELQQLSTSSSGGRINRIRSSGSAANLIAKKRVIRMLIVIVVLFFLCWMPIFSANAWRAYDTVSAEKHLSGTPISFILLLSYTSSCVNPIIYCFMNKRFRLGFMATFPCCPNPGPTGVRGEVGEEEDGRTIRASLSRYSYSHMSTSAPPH
# Chain of Muscarinic acetylcholine receptor M2 (Homo sapiens) (P08172 whole entry, looked up): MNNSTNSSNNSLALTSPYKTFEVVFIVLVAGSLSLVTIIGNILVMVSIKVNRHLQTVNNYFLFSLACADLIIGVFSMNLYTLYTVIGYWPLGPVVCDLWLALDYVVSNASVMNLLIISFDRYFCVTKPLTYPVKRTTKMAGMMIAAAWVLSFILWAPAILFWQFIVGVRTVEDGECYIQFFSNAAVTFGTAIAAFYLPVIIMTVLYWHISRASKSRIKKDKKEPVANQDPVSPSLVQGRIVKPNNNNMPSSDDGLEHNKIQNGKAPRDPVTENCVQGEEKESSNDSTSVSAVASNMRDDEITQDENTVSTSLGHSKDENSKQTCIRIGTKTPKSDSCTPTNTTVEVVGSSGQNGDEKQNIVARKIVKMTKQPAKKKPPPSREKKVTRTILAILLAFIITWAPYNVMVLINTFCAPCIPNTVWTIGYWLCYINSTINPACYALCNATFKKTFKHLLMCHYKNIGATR
# Chain of human Opioid Receptor Delta 1 (Opiate D1), OPRD1 (gene 4985) (P41143 whole entry, looked up): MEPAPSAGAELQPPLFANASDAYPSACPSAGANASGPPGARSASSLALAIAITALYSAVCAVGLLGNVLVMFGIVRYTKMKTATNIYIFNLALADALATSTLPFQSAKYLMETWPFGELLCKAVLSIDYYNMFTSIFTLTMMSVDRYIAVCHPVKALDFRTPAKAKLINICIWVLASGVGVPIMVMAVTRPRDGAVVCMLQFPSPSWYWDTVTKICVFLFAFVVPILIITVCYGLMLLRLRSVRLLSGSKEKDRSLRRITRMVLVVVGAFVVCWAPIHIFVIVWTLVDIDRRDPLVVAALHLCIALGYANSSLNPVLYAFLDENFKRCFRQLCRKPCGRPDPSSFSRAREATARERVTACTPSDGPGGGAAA
# Chain of human Muscarinic, M4 Receptor, CHRM4 (gene 1132) (P08173 whole entry, looked up): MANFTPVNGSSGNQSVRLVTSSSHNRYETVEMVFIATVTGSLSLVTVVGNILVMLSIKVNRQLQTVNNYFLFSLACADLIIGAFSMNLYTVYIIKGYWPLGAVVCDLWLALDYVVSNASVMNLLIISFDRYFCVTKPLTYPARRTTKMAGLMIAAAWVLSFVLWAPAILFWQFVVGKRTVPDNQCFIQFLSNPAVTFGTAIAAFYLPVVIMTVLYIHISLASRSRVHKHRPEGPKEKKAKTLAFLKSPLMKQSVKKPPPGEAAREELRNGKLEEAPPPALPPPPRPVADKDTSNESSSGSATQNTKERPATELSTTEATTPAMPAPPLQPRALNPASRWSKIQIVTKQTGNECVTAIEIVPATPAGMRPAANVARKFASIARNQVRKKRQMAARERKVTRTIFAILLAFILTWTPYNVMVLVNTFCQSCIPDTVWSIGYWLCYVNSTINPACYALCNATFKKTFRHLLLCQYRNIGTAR
# Chain of human Thromboxane A2 Receptor (TXA2), TBXA2R (gene 6915) (P21731 whole entry, looked up): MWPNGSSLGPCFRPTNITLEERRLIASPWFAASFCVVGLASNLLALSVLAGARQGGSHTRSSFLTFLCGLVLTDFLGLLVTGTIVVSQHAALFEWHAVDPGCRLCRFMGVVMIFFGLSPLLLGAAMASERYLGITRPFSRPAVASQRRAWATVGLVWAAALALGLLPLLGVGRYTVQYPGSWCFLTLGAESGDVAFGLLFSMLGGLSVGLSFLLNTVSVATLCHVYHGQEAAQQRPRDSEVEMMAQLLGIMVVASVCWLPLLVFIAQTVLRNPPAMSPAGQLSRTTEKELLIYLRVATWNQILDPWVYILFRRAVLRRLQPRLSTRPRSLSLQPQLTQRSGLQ
# Chain of rat Adrenergic, Alpha 1, Non-selective Receptor (Adra1), Adra1a (gene 29412) (P43140 whole entry, looked up): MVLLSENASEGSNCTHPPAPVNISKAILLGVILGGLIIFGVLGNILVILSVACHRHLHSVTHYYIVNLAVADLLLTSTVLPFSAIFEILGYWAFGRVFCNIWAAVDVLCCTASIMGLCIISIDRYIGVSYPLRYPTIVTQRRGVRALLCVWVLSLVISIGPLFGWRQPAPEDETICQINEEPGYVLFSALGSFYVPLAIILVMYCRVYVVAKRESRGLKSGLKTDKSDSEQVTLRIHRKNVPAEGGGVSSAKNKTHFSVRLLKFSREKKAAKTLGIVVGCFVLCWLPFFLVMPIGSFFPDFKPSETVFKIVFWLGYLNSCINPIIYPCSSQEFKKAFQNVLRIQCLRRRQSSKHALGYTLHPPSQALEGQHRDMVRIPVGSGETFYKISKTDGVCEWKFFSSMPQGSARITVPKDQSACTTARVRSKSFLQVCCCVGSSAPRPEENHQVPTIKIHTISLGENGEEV
# Chain of human Orphanin, Opioid Related Nociceptin Receptor 1 (ORL1), OPRL1 (gene 4987) (P41146 whole entry, looked up): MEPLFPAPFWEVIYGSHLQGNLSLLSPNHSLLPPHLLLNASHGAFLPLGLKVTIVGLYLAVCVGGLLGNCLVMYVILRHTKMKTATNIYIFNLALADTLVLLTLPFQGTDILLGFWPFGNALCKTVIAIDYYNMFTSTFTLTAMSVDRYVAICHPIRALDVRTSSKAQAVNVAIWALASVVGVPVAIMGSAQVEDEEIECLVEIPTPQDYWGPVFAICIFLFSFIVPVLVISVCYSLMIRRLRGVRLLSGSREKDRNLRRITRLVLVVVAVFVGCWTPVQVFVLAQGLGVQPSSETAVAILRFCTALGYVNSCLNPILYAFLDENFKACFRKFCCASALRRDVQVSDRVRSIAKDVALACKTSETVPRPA
# Chain of human Neuropeptide Receptor Y1 (NPY1), NPY1R (gene 4886) (P25929 whole entry, looked up): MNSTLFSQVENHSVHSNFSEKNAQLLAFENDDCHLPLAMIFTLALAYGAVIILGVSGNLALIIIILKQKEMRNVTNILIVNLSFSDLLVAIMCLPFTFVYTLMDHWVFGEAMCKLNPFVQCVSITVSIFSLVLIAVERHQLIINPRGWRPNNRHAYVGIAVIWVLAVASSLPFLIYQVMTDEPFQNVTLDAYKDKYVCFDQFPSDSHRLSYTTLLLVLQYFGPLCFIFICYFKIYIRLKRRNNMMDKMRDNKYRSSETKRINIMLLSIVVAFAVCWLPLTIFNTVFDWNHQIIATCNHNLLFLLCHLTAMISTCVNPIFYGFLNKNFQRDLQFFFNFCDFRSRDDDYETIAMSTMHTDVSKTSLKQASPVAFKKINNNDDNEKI
# Chain of rat Serotonin, 5-Hydroxytryptamine Receptor 1 (5HT1), Non-Selective Binding, Htr1a (gene 24473) (P19327 whole entry, looked up): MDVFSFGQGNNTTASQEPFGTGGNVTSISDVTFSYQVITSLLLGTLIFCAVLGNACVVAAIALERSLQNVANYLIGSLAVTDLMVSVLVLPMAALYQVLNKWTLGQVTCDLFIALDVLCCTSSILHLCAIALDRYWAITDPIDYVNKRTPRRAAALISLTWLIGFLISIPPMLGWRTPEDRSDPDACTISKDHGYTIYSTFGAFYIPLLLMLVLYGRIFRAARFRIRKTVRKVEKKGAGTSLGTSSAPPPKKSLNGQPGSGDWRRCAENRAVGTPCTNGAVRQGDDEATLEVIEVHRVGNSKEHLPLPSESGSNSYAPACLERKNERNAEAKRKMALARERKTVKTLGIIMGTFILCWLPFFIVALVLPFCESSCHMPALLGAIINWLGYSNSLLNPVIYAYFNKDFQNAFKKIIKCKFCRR
smiles,measurement,setting,value
CC(=O)NC1(c2cccc(F)c2)CCN(CC[C@@]2(c3ccc(Cl)c(Cl)c3)CN(c3ccccc3)C(=O)CO2)CC1,AC50,[1],8.68 µM (active)
same,AC50,[2],13.9 µM (active)
same,AC50,[3],10.6 µM (active)
same,AC50,[4],0.00268 µM (active)
same,outcome,[5],inactive
same,AC50,[6],3.53 µM (active)
same,AC50,[7],11.8 µM (active)
CC1=C(/C=C/C(C)=C/C=C/C(C)=C/C(=O)O)C(C)(C)CCC1,AC50,[8],4.36 µM (active)
O=[N+]([O-])c1ccc(O)cc1,outcome,[6],inactive
Cc1cc(CCN2CCN(c3nsc4ccccc34)CC2)cc2c1NC(=O)CC2(C)C,AC50,[4],5.07 µM (active)
same,AC50,[6],0.00247 µM (active)
CC(C)(C)CC(C)(C)c1ccc(O)c(-n2nc3ccccc3n2)c1,AC50,[9],19.4 µM (active)
CCC(=C(c1ccc(O)cc1)c1ccc(OCCN(C)C)cc1)c1ccccc1,outcome,[1],inactive
same,AC50,[3],2.52 µM (active)
same,outcome,[10],inactive
same,AC50,[11],0.808 µM (active)
same,AC50,[12],4.17 µM (active)
NC(=O)N1C(=O)C(C(=O)c2cc(Cl)cs2)c2cc(F)c(Cl)cc21 (stereo not drawn),outcome,[5],inactive
same,outcome,[13],inactive
same,AC50,[14],0.961 µM (active)
same,outcome,[11],inactive
same,outcome,[6],inactive
Oc1cc2ccccc2c2ccccc12,outcome,[4],inactive
same,AC50,[6],0.848 µM (active)
Oc1cccc(O)c1,outcome,[15],inactive
O=c1c(-c2ccc(O)cc2)coc2cc(O)ccc12,outcome,[16],inactive
CCN(CC)CCNc1ccc(CNC=O)c2sc3ccc(OC)cc3c(=O)c12,AC50,[17],4.7 µM (active)
same,AC50,[18],8.94 µM (active)
same,AC50,[1],11.7 µM (active)
same,AC50,[2],8.13 µM (active)
same,AC50,[3],7.21 µM (active)
same,outcome,[5],inactive
same,AC50,[6],13.5 µM (active)
same,AC50,[7],20.1 µM (active)
CC[C@H](c1ccc(O)cc1)[C@@H](CC)c1ccc(O)cc1,AC50,[5],8.04 µM (active)
CCCOc1sc(C(=O)N2CCC(c3cc(CN)ccc3F)CC2)c(C)c1Br,AC50,[17],8.67 µM (active)
same,AC50,[18],11.3 µM (active)
same,AC50,[1],12.2 µM (active)
same,AC50,[2],11.1 µM (active)
same,AC50,[3],4.84 µM (active)
same,AC50,[15],13.5 µM (active)
same,AC50,[4],7.85 µM (active)
same,AC50,[5],9.25 µM (active)
same,outcome,[14],inactive
same,AC50,[10],24 µM (active)
same,outcome,[19],inactive
same,AC50,[11],27.1 µM (active)
same,AC50,[8],5.18 µM (active)
same,AC50,[12],23.2 µM (active)
same,AC50,[6],16.6 µM (active)
same,AC50,[7],20.6 µM (active)
CCCCC(CC)COC(=O)CCCCC(=O)OCC(CC)CCCC (stereo not drawn),outcome,[20],inactive
same,AC50,[14],13.8 µM (active)
